From the supplement of paper PMC13380429 come the findings set out here.

Assay [1] has as its system Vero E6 infected with SARS-CoV-2. Put plainly: morphology score (similarity to uninfected cells); higher = more like uninfected cells. As to conditions: 24 h.
Assay [2] has the same test system. Nature of the assay: SARS-CoV-2 infection rate relative to infected DMSO; higher = more infection, active = 60 or less. As to conditions: 24 h.

`Cc1ccc(N(CC2=NCCN2)c2cccc(O)c2)cc1` [phentolamine] (10 µM) had a morphology score in assay [1] of -0.00261. Moreover, the SARS-CoV-2 infection rate in assay [2] was 98% (inactive).

Compound `Cc1cccc(N(C)C(=S)Oc2ccc3ccccc3c2)c1` [tolnaftate] (10 µM) yielded a morphology score in assay [1] of 0.136. The SARS-CoV-2 infection rate in assay [2] is 104% (inactive).

Regarding `CC(C)C(N)C(=O)O` (stereo in doubt) [L-valine] (10 µM), the morphology score in assay [1] came to 0.0236. Besides, the SARS-CoV-2 infection rate in assay [2] is 109% (inactive).

In the case of `Fc1ccc(Cn2c(NC3CCNCC3)nc3ccccc32)cc1` [tecastemizole] (10 µM), in assay [1], the morphology score is -0.00173. For the same compound, the SARS-CoV-2 infection rate in assay [2] is 111% (inactive).

On to `O=C(c1ccc(F)cc1)C1CCN(CCn2c(=S)[nH]c3ccccc3c2=O)CC1` [altanserin] (10 µM), for which the morphology score in assay [1] is -0.0789. In addition, the SARS-CoV-2 infection rate in assay [2] was 99% (inactive).

On to `CN1CCN2c3c(cccc31)[C@@H]1CN(CCCC(=O)c3ccc(F)cc3)CC[C@@H]12` [lumateperone] (10 µM), for which the morphology score in assay [1] was found to be 0.348. In assay [2], the SARS-CoV-2 infection rate is 86% (inactive).

Turning to `O=C1c2ccccc2C(Cc2ccncc2)(Cc2ccncc2)c2ccccc21` (10 µM), the morphology score in assay [1] is -0.0398. In assay [2], the SARS-CoV-2 infection rate was 98% (inactive).

In assay [1], `COc1ccc(CCC(=O)Nc2nc3ccc(Cl)cc3s2)cc1OC` (10 µM) showed a morphology score of 0.197. Moreover, in assay [2], the SARS-CoV-2 infection rate was 100% (inactive).

As to `C[C@H](CCC(=O)O)[C@H]1CC[C@H]2[C@@H]3[C@@H](O)C[C@@H]4C[C@H](O)CC[C@]4(C)[C@H]3CC[C@]12C` [ursodiol] (10 µM), in assay [1], the morphology score is -0.0233. In addition, the SARS-CoV-2 infection rate in assay [2] is 106% (inactive).

The compound `Nc1ncnc2c1c(-c1ccc(Cl)cc1)nn2-c1cccc(-c2cnnn2Cc2cccc(-c3ccccc3)c2)c1` (10 µM) registered a morphology score in assay [1] of -0.00803. In addition, the SARS-CoV-2 infection rate in assay [2] is 104% (inactive).

`OC[C@H]1O[C@@H](c2ccc(Cl)c(Cc3ccc(O[C@H]4CCOC4)cc3)c2)[C@H](O)[C@@H](O)[C@@H]1O` [empagliflozin] (10 µM): in assay [1], the morphology score is -0.159. The SARS-CoV-2 infection rate in assay [2] is 106% (inactive).

`O=C(OC(C(F)(F)F)C(F)(F)F)N1CCN(Cc2cccc(Oc3ccccc3)c2)CC1` (10 µM) had a morphology score in assay [1] of -0.142. The SARS-CoV-2 infection rate in assay [2] is 24.5% (active).

Take `OC(c1ccccc1)(c1ccccc1)C12CC[N+](CCOCc3ccccc3)(CC1)CC2` [umeclidinium] (10 µM): the morphology score in assay [1] stood at 0.162. In addition, the SARS-CoV-2 infection rate in assay [2] is 101% (inactive).

In assay [1], `CC(C)c1cc(CNc2nc(Nc3cc(C4CC4)[nH]n3)cc(N3CCN(C)CC3)n2)on1` (10 µM) gave a morphology score of -0.0949. The SARS-CoV-2 infection rate in assay [2] is 112% (inactive).

On to `CO/N=C(\C(=O)N[C@@H]1C(=O)N2C(C(=O)OCOC(=O)C(C)(C)C)=C(/C=C\c3scnc3C)CS[C@H]12)c1csc(N)n1` [cefditoren-pivoxil] (10 µM), for which, in assay [1], the morphology score was 0.149. In addition, the SARS-CoV-2 infection rate in assay [2] is 99.5% (inactive).

Compound `CC1(C)[C@@H](O)CC[C@]2(C)[C@H]3C(=O)C=C4[C@@H]5C[C@@](C)(C(=O)O)CC[C@]5(C)CC[C@@]4(C)[C@]3(C)CC[C@@H]12` [enoxolone] (10 µM) displayed a morphology score in assay [1] of 0.00688. Besides, the SARS-CoV-2 infection rate in assay [2] is 110% (inactive).

For `CC(C)(Oc1ccc(Cl)cc1)C(=O)N1CSCC1C(=O)O` (centres undefined) [timofibrate] (10 µM), the morphology score in assay [1] is 0.0255. The SARS-CoV-2 infection rate in assay [2] is 106% (inactive).

In assay [1], `NC[C@H]1O[C@H](O[C@H]2[C@H](O[C@@H]3O[C@H](CO)[C@@H](O)[C@H]3O)[C@@H](O)[C@H](N)C[C@@H]2N)[C@H](N)[C@@H](O)[C@@H]1O` [ribostamycin-sulfate] (10 µM) came in with a morphology score of 0.199. Besides, the SARS-CoV-2 infection rate in assay [2] is 105% (inactive).

In turn, `CC1(C)OC2(C)C(O)CC1CC2O` (centres undefined) [epomediol] (10 µM) returned a morphology score in assay [1] of 0.173. The SARS-CoV-2 infection rate in assay [2] was 100% (inactive).

Compound `CNC(=O)c1ccc(N2C(=S)N(c3cnc(C#N)c(C(F)(F)F)c3)C(=O)C23CCC3)cc1F` [apalutamide] (10 µM) gave a morphology score in assay [1] of 0.0169. In assay [2], the SARS-CoV-2 infection rate was 109% (inactive).

In the case of `CC(=O)O/N=C1\C(=O)N(Cc2cc(Cl)ccc2Cl)c2ccc(Cl)cc21` (10 µM), in assay [1], the morphology score came out at 0.395. Also, in assay [2], the SARS-CoV-2 infection rate was 76% (inactive).

In assay [1], `CCN(CC)CCOCCOC(=O)C(CC)(CC)c1ccccc1` [oxelaidin] (10 µM) displayed a morphology score of 0.423. Further, the SARS-CoV-2 infection rate in assay [2] was 73.5% (inactive).

In assay [1], `CCCCCCCCCCCCCCC[C@@H](O)[C@@H](N)CO` [safingol] (10 µM) registered a morphology score of -0.197. Further, the SARS-CoV-2 infection rate in assay [2] was 117% (inactive).

`CC(C)(C)NC[C@H](O)c1ccc(O)cc1Cl` [meluadrine] (10 µM) came in with a morphology score in assay [1] of 0.0145. Also, in assay [2], the SARS-CoV-2 infection rate is 94% (inactive).

Consider `O=C(Cn1ccnc1[N+](=O)[O-])NCCO` [etanidazole] (10 µM), for which the morphology score in assay [1] amounted to 0.0673. Also, the SARS-CoV-2 infection rate in assay [2] is 94.5% (inactive).

In assay [1], `NC(=O)CN1Cc2ccccc2OC1=O` [caroxazone] (10 µM) showed a morphology score of 0.0974. For the same compound, in assay [2], the SARS-CoV-2 infection rate was 100% (inactive).

The compound `CS(=O)(=O)c1ccc([C@@H](CC2CCCC2)C(=O)Nc2nccs2)cc1` (10 µM) had a morphology score in assay [1] of 0.0357. Besides, in assay [2], the SARS-CoV-2 infection rate is 104% (inactive).
